Test results taken from PubChem BioAssay AID1460 (National Center for Advancing Translational Sciences (NCATS), 2008).
Screen size: about 270,000 compounds; about 5,800 (2.1%) were called active. Inconclusive results (about 16%) are left out. The full list was thinned out, with actives kept by preference. More than one record can exist for a structure, and the calls need not agree. Unmarked numbers belong to inactive results. Calls follow the shape of the dose curve; as a rule, active = well fitted inhibition curve with a large enough effect; inconclusive = small, poorly fitted or top-dose-only effect; inactive = flat fitted curve, though single readings scatter.

Each compound was assayed against Microtubule-associated protein tau (Homo sapiens) (UniProt P10636) (assay: qHTS for Inhibitors of Tau Fibril Formation, Thioflavin T Binding). Conditions: recombinant tau K18 P301L (four-repeat tau fragment), heparin-induced fibrillization, ThT fluorescence; series mostly up to 57.4 µM; activity, negative = inhibition: at the top concentration.
From the text: NIH Molecular Libraries Probe Production Network [MLPCN]
NIH Chemical Genomics Center [NCGC]
Assay Provider: Carlo Ballatore, University of Pennsylvania
The microtubule-associated protein tau is an abundant protein in the axons of neurons that stabilizes microtubules. With its ability to modulate microtubule dynamics, tau contributes directly or indirectly, to key structural and regulatory cellular functions. Particularly important is the influence tau exerts on axonal transport, which allows signaling molecules, trophic factors and other essential cellular constituents to travel along the axons. Under pathological conditions, tau becomes sequestered into insoluble aggregates called neurofibrillary tangles. This phenomenon is believed to have pathological consequences by promoting axonal transport deficits that ultimately lead to synaptic dysfunction and neuronal loss. To identify inhibitors of tau aggregation, a heparin-induced tau fibril formation assay was used that employed a recombinantly expressed fragment of tau, K18 (Q242-E372), bearing a P301L mutation (Gustke et al. 1994; Hong et al. 1998). This assay monitors tau fibrillization by Thioflavin T (ThT) fluorescence.
Gustke, N., B. Trinczek, et al. (1994). "Domains of tau protein and interactions with microtubules." Biochemistry 33(32): 9511-22.
Hong, M., V. Zhukareva, et al. (1998).
Li, W. and V. M. Lee (2006).
von Bergen, M., S. Barghorn, et al. (2001). "Mutations of tau protein in frontotemporal dementia promote aggregation of paired helical filaments by enhancing local beta-structure." J Biol Chem 276(51): 48165-74.
NCGC Assay Protocol Summary:
For screening, 2 uL/well human K18 P301L (15 uM unlabeled and 0.24 uM Alexa 594-labeled tau, final concentrations) in reagent buffer (100 mM sodium acetate pH 7) was dispensed into black solid 1536-well plates (Grenier) using a solenoid-based dispenser. Following transfer of 23 nL compound or DMSO vehicle by a pin tool, 2 uL/well heparin (20 uM final concentration) in reagent buffer was added and the plate centrifuged 15 s at 1000 RPM. Plates were incubated 6 hr at 37 C and then 1 uL/well ThT (30 uM final concentration) was added. After a 1 hr ambient incubation, the plates were read by an Envision (Perkin Elmer) to monitor ThT fluorescence (450/8 nm excitation and 510/23 nm emission).
Keywords: NIH Roadmap, MLPCN, MLI, MLSMR, NCGC, qHTS, tau, tauopathies, Alzheimer's disease, fibril, neurodegeneration, aggregation
% is scaled to controls: 0 for no effect and ±100 for the full control effect; potency is read from the fitted curve at half-maximal effect.
Also: nearly all actives have a fitted effect of over 55% in size.

Chain of Microtubule-associated protein tau (Homo sapiens) (P10636 561-689 P618L limits assumed): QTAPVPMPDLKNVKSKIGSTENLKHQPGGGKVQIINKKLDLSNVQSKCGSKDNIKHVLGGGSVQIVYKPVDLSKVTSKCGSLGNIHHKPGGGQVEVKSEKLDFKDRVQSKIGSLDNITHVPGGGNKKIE

SMILES	Potency	activity, negative = inhibition
Cc1ccc(CNC(=O)CCc2c(C)nn(-c3ccc(N4CCCC4)nn3)c2C)cc1	–	-9.71%
COc1ccccc1OCCNC(=O)c1cc([N+](=O)[O-])cc([N+](=O)[O-])c1	–	1.4%
COc1ccc(NC(=O)Nc2cccc(-c3noc(C)n3)c2)cc1	–	-6.06%
CCc1nn(CCCC(=O)NCc2ccc(C)cc2)c(=O)c2cc3occc3n12	–	-5.1%
COc1cccc(-c2cc(C(=O)Nc3ccc(C)cc3)[nH]n2)c1	–	16.5%
CCOc1cccc(NC(=O)c2ccc(F)c(S(=O)(=O)N(CC)c3cccc(C)c3)c2)c1	–	5.24%
COc1ccc2c(c1)C(=C(C#N)C#N)C(=O)N2CCc1ccccc1	28.2 µM (active)	–
CCCCNC(=S)NNC(=O)c1cc(C)on1	–	-2.68%
COc1cc(=O)[nH]c(=O)n1C(=O)Cc1ccccc1	–	-6.37%
O=c1[nH]n2c(=O)c3c([nH]c2c1N=Nc1ccccc1)CCC3	3.16 µM (active)	–
COc1ccccc1N1CCN(C(=O)C2CCN(S(=O)(=O)c3c(C)noc3/C=C/c3ccc(C)cc3)CC2)CC1	–	-5.26%
COc1cccc(C(=O)Nc2ccc(N3CCCC3)cc2)c1	14.1 µM (active)	–
Cc1ccc(CN2CCC(CNC(=O)c3cnn(-c4ccc(C)cc4)c3C3CCN(C(=O)OC(C)(C)C)CC3)CC2)cc1	–	-15.1%
N#C/C(=C/c1ccc(N2CCCCC2)o1)C(=O)NCCc1c[nH]c2ccccc12	4.47 µM (active)	–
COC(=O)c1cc2occc2n1Cc1nc(-c2ccc(C)cc2)oc1C	–	7.52%
CC(=O)c1cc(C#N)c(SCC(=O)Nc2nccs2)nc1C	7.08 µM (active)	–
Cc1c(-c2nsc(NC(=O)c3cccc(Cl)c3)n2)nnn1-c1ccccc1C(F)(F)F	–	10.2%
COc1ccc2c(Sc3ccc(C)cc3)c(C(=O)NC(C)c3ccccc3)[nH]c2c1 (stereo not given)	–	2.48%
COCCN(Cc1ccco1)C(=O)Cn1ncc2c([nH]c3ccccc32)c1=O	–	4.47%
S=C(NCCc1ccccc1)N1CCCCC1	–	-8.68%
CCCN(CCC)C(=O)C1CCCN(c2ncnc3c2nc2n3CCCCC2)C1 (stereo not given)	–	-2.59%
CC1(OC(=O)CCc2ccccc2)C(=O)C=C2C=C(c3ccc(C#N)cc3)N(CCc3ccccn3)C=C2C1=O (stereo not given)	28.2 µM (active)	5.29% [at 11.5 µM]
CCCN(CCC)C(=O)Cn1c(=O)n(-c2ccc(Cl)cc2)c(=O)c2c3c(sc21)CCCCC3	–	2.08%
Cc1cc2c(cc1S(=O)(=O)CCC(=O)Nc1ccc(OC(F)(F)F)cc1)OCC(=O)N2	–	-7.52%
Cc1cccc2c(=O)cc(CSc3ccccc3NC(=O)C(C)C)[nH]c12	–	-2.42%

SMILES	Potency	activity, negative = inhibition
CCOC(=O)c1sc(NC(=O)COc2ncnc3ccccc23)c(C(=O)OCC)c1C	–	13.3%
Cc1nn(C)c2c1c(C(F)(F)F)cc(=O)n2C(C)C(=O)NCc1ccc(Cl)cc1 (stereo not given)	–	-0.102%
O=C(Nc1cccc2ncccc12)C(Cl)(Cl)Cl	–	8.69%
COc1ccccc1CSc1ncc(-c2ccc([N+](=O)[O-])cc2)[nH]1	14.1 µM (active)	–
Nc1ncc(S(=O)(=O)Nc2ccc(OC(F)(F)F)cc2)cn1	–	-1.64%
COC(=O)CC1=NN(c2ccccc2)C(=O)C1	–	-12.9%
O=c1cc(N2CCN(Cc3ccccc3)CC2)c(-c2ccccc2)n[nH]1	–	-8.74%
COc1cc(COCC(O)CN2CCN(Cc3ccc4c(c3)OCO4)CC2)cc(OC)c1OC (stereo not given)	–	-0.845%
COc1ccccc1NC(=O)C1=C(C)Nc2nc(SCC(=O)c3ccc(C)cc3)nn2C1c1ccccc1C (stereo not given)	–	14.7%
CC(=O)c1ccc(NC(=O)c2nc(-c3ccc(C)cc3)n3c2CCCCC3)cc1	–	-9.51%
COc1cc(CN(C(=O)c2ccccc2Br)c2ccccn2)cc(OC)c1OC	–	-13.1%
CCOC(=O)C1=NOC(Cn2cc(C(C)=O)c(=O)[nH]c2=O)C1 (stereo not given)	–	0.727%
O=C(CN1CCN(Cc2ccccc2)CC1)NC(c1ccccc1)c1ccccc1	–	-6.32%
COc1ccc(CNC(=O)C2=Cc3cccc(OC)c3OC2)cc1OC	–	-1.13%
CCCCN=C1C([N+](=O)[O-])=CC=C2C1=NC1(CCCCC1)N2O	8.91 µM (active)	–
CCOC(=O)c1c(NC(=O)CCC(=O)NCc2ccco2)sc2c1CCCC2	–	-11.9%
COC(=O)Cc1[nH]n(-c2nc3ccccc3s2)c(=O)c1C(C)=Nc1ccc(OC)cc1	–	12%
Cc1ccc(CNC(=O)CSc2c(C)cnc3c2c(=O)n(C)c(=O)n3C)cc1	–	-3.11%
CCCCC1=CC2=CC(=O)C(C)(OC(=O)CC)C(=O)C2=CN1CCCOC(C)C (stereo not given)	–	0.166% [at 11.5 µM]
CCN1/C(=C/c2ccc3ccc(C)cc3[n+]2CC)Sc2ccccc21	–	-14.4%
Cc1nnc(SCc2cc(=O)c3cc(F)ccc3[nH]2)n1C	–	-1.18%
Cc1cc(C=O)c(C)n1-c1ccc(NC2CCCCC2)c([N+](=O)[O-])c1	14.1 µM (active)	–
Cc1cccc(N=C2NC(=O)/C(=C/c3cn(C)c4ccccc34)S2)c1	11.2 µM (active)	–
Cc1cccc(S(=O)(=O)CC(=O)Nc2nc(-c3ccccc3)cs2)c1	–	-17.8%
COCC(=O)N=Nc1c(O)[nH]c2ccccc12	–	2.47%

SMILES	Potency	activity, negative = inhibition
Cc1csc2nc(COC(=O)c3ccc(NC(=O)COc4ccccc4F)cc3)cc(=O)n12	–	-5.4%
CCC(C)Cn1c(O)cc2nn(-c3nc4ccccc4s3)c(=O)c-2c1C (stereo not given)	31.6 µM (active)	–
O=[N+]([O-])c1cccc(S(=O)(=O)N2CCCCCC2)c1	–	-12.3%
CCc1nnc(NC(=O)c2nc3nccc(C)n3n2)s1	–	-0.231%
CN1/C(=C\C=C2\N=C(c3ccc(F)cc3)OC2=O)C(C)(C)c2ccccc21	28.2 µM (active)	–
COCCCNC(=O)c1ccc(NC(=O)c2nsc3ccccc23)cc1	–	-4.75%
CC(C)(C)c1nnc(NC(=O)C2c3ccccc3Oc3ccccc32)s1	22.4 µM (active)	–
Cc1cc(C(=O)COC(=O)CCCN2C(=O)c3ccccc3C2=O)c(C)n1C	–	-9.79%
C/C(=N\NC(=O)c1cccnc1)c1ccc(-c2ccccc2)cc1	–	-9.51%
CCc1nnc(NC(=O)c2cccc(S(=O)(=O)N(C)c3ccc(OC)cc3)c2)s1	–	-6.54%
CCc1ccc(CNC(=O)c2ccc(CS(=O)c3ccc(Br)cc3)o2)cc1 (stereo not given)	–	-5.94%
Cc1[nH][nH]c(=O)c1C(c1ccc2c(c1)OCO2)c1c(C)[nH][nH]c1=O	–	-9.72%
CCC(=O)N1c2ccccc2CC1C(=O)N1CCN(c2cccc(OC)c2)CC1 (stereo not given)	–	5.58%
Cc1cc(C)cc(NS(=O)(=O)c2cc3c(cc2C)NC(=O)CO3)c1	–	-8.97%
CCc1ccc(-c2cc(C(=O)NCc3ccco3)c3ccccc3n2)s1	25.1 µM (active)	–
CCOc1ccc(NC(=O)c2c(NC(=O)Cc3ccccc3)sc3c2CCCCC3)cc1	22.4 µM (active)	–
O=C(Nc1ccc2nc(SCC(=O)N3CCCc4ccccc43)sc2c1)c1ccc(Cl)cc1	–	-9.33%
COc1ccc(N2CCN(C(=O)CSc3ncnc4c3cnn4-c3ccc(OC)cc3)CC2)cc1	–	-11.1%
COc1ccc(Cc2nc3ccc(C(=O)NCc4ccccc4C)cc3o2)cc1	–	-12.9%
O=C(NC(=S)Nc1ccc(S(=O)(=O)Nc2ncccn2)cc1)c1cccc(Br)c1	–	1.91%
CC(=O)N1CCCc2cc(S(=O)(=O)Nc3ccc(Cl)cc3F)ccc21	–	-5.83%
Cc1ccc(NC(=O)Cn2cnc3nc4c(cc3c2=O)CCCC4)cc1Cl	–	6.45%
O=C(NCc1ccccc1Cl)c1cccn1-c1nnc(N2CCCCC2)s1	–	-3.55%
Cc1ccc(-n2c(SCC(=O)c3ccccc3)nc3c([nH]c4ccccc43)c2=O)cc1	–	11%
Cc1ccc(CNS(=O)(=O)c2ccc(-c3cc(C(F)(F)F)on3)s2)cc1	–	13.6%

SMILES	Potency	activity, negative = inhibition
CCOC(=O)c1c(-c2ccccc2)csc1NC(=S)NC(=O)c1ccccc1	–	-20%
CS(=O)(=O)c1ccc2c(c1)SC1=NC(=O)/C(=C/c3ccco3)C(=N)N12	7.08 µM (active)	–
Cc1ccc2nc(COc3cccc(NC(=O)Nc4ccc(C)c(Cl)c4)c3)cc(=O)n2c1	–	-13.6%
CCc1nc(NCCO)c(C#N)c2c1CCCC2	–	-1.9%
Oc1ccc(/C=N/NC2=NCCCCC2)c(O)c1	–	-11.4%
COc1ccc(C2C(=O)N(C3CCCCCC3)CC(=O)N2CCc2ccc(Cl)cc2)cc1OC (stereo not given)	–	-5.92%
Cn1c(=O)sc2cc(NS(=O)(=O)c3ccc(C(C)(C)C)cc3)ccc21	–	-1.27%
CCOC(=O)CSC1=Nc2ccccc2C2=NC(CCC(=O)NCc3ccc(F)cc3)C(=O)N12 (stereo not given)	–	3.95%
COc1cc(SC#N)ccc1N=Cc1c(C)[nH]n(-c2ccc(C)cc2)c1=O	14.1 µM (active)	–
CC(C)(C)OC(=O)N1CCC(c2c(C(=O)N3CCc4ccccc4C3)cnn2-c2ccc(F)cc2)CC1	–	-16%
O=C(CCc1nc(CN2CCN(S(=O)(=O)c3ccc(Cl)cc3)CC2)no1)N1CCCCC1	–	-2.38%
CN(C)/C=C1/C(=O)Nc2ccccc21	–	-7.07%
c1ccc(CSc2nnc(-c3ccco3)c(-c3ccco3)n2)cc1	7.94 µM (active)	–
Cc1cc(C)c(C#N)c(SCC(=O)Nc2ccccc2)n1	–	4.95%
COc1cc(/C=N\Nc2nc(-c3cccs3)c(NC(C)=O)s2)ccc1O	15.8 µM (active)	–
COCCNC(=O)Nc1ccc2nc(-c3ccco3)c(-c3ccco3)nc2c1	3.98 µM (active)	–
CCc1ccc(NC(=O)C2CCCN2S(=O)(=O)c2ccc3nc(-c4ccccc4)[nH]c3c2)cc1 (stereo not given)	–	-0.653%
Cc1ccc(-n2nc(C)c3c(C)cc(=O)n(CC(=O)Nc4ccc(C(C)C)cc4)c32)cc1	–	20.4%
Cc1ccc2c(c1)c1c(c(=O)n(-c3ccccc3)c(=O)n1CC(=O)c1ccc(Cl)cc1)n2C	–	2.43%
C/C(=C\c1ccccc1)C1NC(=O)c2c(sc3c2CCCC3)N1 (stereo not given)	3.55 µM (active)	–
N#C/C(=C\C1=C(N2CCOCC2)C(=C\c2ccccc2)/CC1)C(=O)Nc1ccccc1F	3.16 µM (active)	–
CCOC(=O)N1CCN(CC(=O)Nc2cc(C)nn2-c2nc3ccccc3s2)CC1	–	-20.1%
COc1ccc(CNC(=O)c2cc3c(s2)-c2ccccc2OC3)cc1	–	-9.54%
CCc1nc2cccnc2n1-c1ccc(CC(=O)Nc2c(C)cccc2C)cc1	–	-7.47%
